# PubChem BioAssay (NCATS)
# Inconclusive results are not listed. Entries that show only a call come without a potency. The source made the active and inactive calls. The call rests on the fitted dose curve; in most records, active means well fitted inhibition curve with a large enough effect; inconclusive means small, poorly fitted or top-dose-only effect; inactive means flat fitted curve, though single readings scatter.
# Biological target: Calcium and integrin-binding protein 1 (Homo sapiens) (UniProt Q99828)
# Sequence (Q99828 whole entry, looked up): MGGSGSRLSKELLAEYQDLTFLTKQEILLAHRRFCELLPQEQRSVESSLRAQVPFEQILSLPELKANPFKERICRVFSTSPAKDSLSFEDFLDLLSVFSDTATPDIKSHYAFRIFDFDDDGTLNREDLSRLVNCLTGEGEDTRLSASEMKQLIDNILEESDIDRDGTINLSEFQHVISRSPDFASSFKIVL
# Experiment: Primary qHTS for Identification of Calcium Integrin Binding Protein 1 (CIB1) Competitor (AID 1508620);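 further: GST tagged CIB1 binding a fluorescein labelled alphaIIb integrin peptide tracer; top concentration of the series differs between compounds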
# Conditions: CIB1-GST / FITC-alphaIIb peptide fluorescence polarization; series mostly up to 114 µM
# Method in brief: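 CIB1-GST (1 uM final) and compound incubated 15 min at room temperature before adding FITC-alphaIIb peptide tracer (100 nM final). Competition for binding read by fluorescence polarization (ex 480, em 540) after another 15 min at room temperature.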
row,Structure (SMILES),Potency
1,Cc1ccc(OCCn2c(CCNC(=O)c3ccncc3)nc3ccccc32)cc1,inactive
2,NC(=O)C1CCN(c2nc(-c3cccc(C(F)(F)F)c3)cs2)CC1,inactive
3,COc1cccc(C2c3c(ncn(-c4cccc(C#N)c4)c3=N)Oc3ccc4ccccc4c32)c1 (configuration not stated),inactive
4,O=C(/C=C/c1ccccc1Cl)Nc1cccc([S+](=O)([O-])Nc2ccccc2F)c1,inactive
5,CC(=O)NCc1cc(Cl)c2cccnc2c1O,inactive
6,O=C1CCCC2=C1C(c1c(Cl)cccc1Cl)N=C(Nc1nc3ccccc3o1)N2 (configuration not stated),inactive
7,c1ccc(-n2cc(-c3nnc4n3CCCCC4)c3ccccc32)cc1,inactive
8,N[C@H]1CCN(c2cnc3c(O)ccc(C(=O)O)c3c2)C1,inactive
9,CCOc1ccc(C(=O)Oc2ccc(-c3nc4ccccc4[nH]3)cc2)cc1[N+](=O)[O-],inactive
10,FC(F)(F)c1cc(-c2ccc(CNc3nc(-c4ccccc4C(F)(F)F)nc4ccccc34)cc2)ccc1Cl,inactive
11,CC(C)Oc1cccc(-c2cnc(N3CCC(C(N)=O)CC3)s2)c1,inactive
12,COc1cccc(-c2nc3cc(NC(=O)c4ccc(C)c([N+](=O)[O-])c4)ccc3o2)c1,inactive
13,CCn1c2cc(C)sc2c2cnn(Cc3ccccc3F)c(=O)c21,inactive
14,CCOc1ccc(CCNC(=O)c2cc3c(s2)CCC3)cc1OCC,inactive
15,O=C(O)c1cc(Br)c(O)c2ncccc12,inactive
16,N#Cc1cc(NC(=O)Nc2nnc(-c3ccncc3)s2)ccc1-c1ccc[nH]1,inactive
17,COc1ccc(C)cc1NC(=O)C(OC(=O)CNC(=O)c1ccccc1)c1ccccc1 (configuration not stated),inactive
